40 compounds from PubChem BioAssay (NCI) can be followed below.

Molecules are shown by their SMILES. This is part of a sample that, as a whole, favours compounds with a hit. Of some 83,000 tested, about 20% had one in any assay.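 Plates (96-well) were seeded with cells, treated with compound at one concentration, and incubated for 48 hours before percent growth was determined.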 Activity calls are given as the source filed them.

The assay deals with HOP-62 NSCLC. Put plainly: NCI-60 one-dose screen, 48 h (100 = growth as untreated, 0 = no growth, -100 = all killed). As to conditions: 10 µM unless noted. How it is done: Growth inhibition of the HOP-62 human Non-Small Cell Lung tumor cell line is measured as a screen for anti-cancer activity. Cells are grown in 96 well plates and exposed to the test compound for 48 hours. Compounds are tested at a single concentration, which is 10^-5 M for most compounds. The reported endpoint is percent growth (GI% or GIPRCNT), where numbers from 0 - 100% represent growth inhibition, and numbers from -100% - 0 represent cell death. For example, a value of 40 represents 60% growth inhibition. A value of 0 means no net growth occurred over the course of the experiment. A value of -40 indicates 40% of cells at the beginning of the experiment died by the end of the experiment. A value of -100 means all cells are dead at the end of the experiment.
NCI-60 Human Tumor Cell Lines Screen was performed using the standard one-dose NCI protocol, which is described in more detail at https://dtp.cancer.gov/discovery_development/nci-60/default.htm.
Compounds with GIPRCNT values below 10 were considered active. Activity score was based on GIPRCNT using the following formula: […]
Score is 0 for GIPRCNT values of 100 or above, 50 for GIPRCNT values of 0, and 100 for GIPRCNT values of -100.
In the case of `COc1cccc(C=NC(Cc2cnc[nH]2)C(=O)O)c1O` (stereo not given), the growth was 87.6% (inactive).

In the case of `[Cl][Hg][c]1cc[c]([Hg][Cl])o1`, the growth is 72.9% (inactive).

In the case of `Cc1cc(-c2nc3cc(F)ccc3[se]2)cc(F)c1N`, the growth is 71.2% (inactive).

For the compound `Nc1c(F)cc(-c2nc3cc(F)ccc3[se]2)cc1F`, the growth is 58.9% (inactive).

Regarding `CC[C@H](C)[C@H](NC(=O)[C@H]1CCCCN1C)C(=O)N(C)[C@H](C[C@@H](OC(C)=O)c1cccc(C(=O)N[C@@H](Cc2ccccc2)C[C@H](C)C(=O)O)n1)C(C)C`, the growth was 1.64% (active).

As for `CCN(CC)c1ccc2c(c1)OC(N)=C(C#N)C2c1cc(OC)c2c(c1)OCO2` (stereo not given), the growth was 42% (inactive).

Regarding `CC1(C)C(C(=O)c2cn(CCCCF)c3ccccc23)C1(C)C`, the growth was 92.9% (inactive).

`CC(C)(C)N1CC1C#N` (stereo not given): the growth is 105% (inactive).

For the compound `Nc1ccc(OCCNS(=O)(=O)c2cccc(S(=O)(=O)F)c2)c(Cl)c1`, the growth was 90% (inactive).

`C=CC[PH+](c1ccccc1)c1ccccc1.C=CC[PH+](c1ccccc1)c1ccccc1.[Cl][Pt][Cl]`: the growth is 95.8% (inactive).

`CC(=O)C(c1c(O)c2ccccc2oc1=O)c1cc(=O)oc2c1ccc1ccccc12` (stereo not given): the growth is 90.9% (inactive).

As for `Cc1c2cc(Cl)c3ccccc3c2c[n+]2ccccc12`, the growth is 12.3% (inactive).

On to `O=C1C(Cl)=C(N2CCOCC2)C(=O)c2ccccc21`, for which the growth was 105% (inactive).

As for `O=C(CC1(O)C(=O)N(Cc2ccccc2)c2ccc(Br)cc21)c1ccc(C(=O)NCC2CCC3(CC2)OOC2(CCCCC2)OO3)cc1` (stereo not given), the growth was -55.6% (active).

For `COc1ccc(C(=O)c2sc3nc4c(cc3c2N)N2CCC4CC2)cc1OC`, the growth is 72.9% (inactive).

Consider `[Cl][Hg][c]1cc(Br)cc(Br)c1`, for which the growth is 31.7% (inactive).

For the compound `COc1ccc(Nc2ccnc3cc(Cl)ccc23)cc1CN(CCCl)CCCl`, the growth was -38.8% (active).

In the case of `NC(=O)C(Br)c1ccccc1` (stereo not given), the growth was 103% (inactive).

As to `COC(=O)[C@H](C[C@H](Cc1ccccc1)NC(=O)c1csc([C@@H](C[C@H](C(C)C)N(C)C(=O)[C@@H](NC(=O)[C@H]2CCCCN2C)C(C)C)OC(C)=O)n1)NC(=O)OCc1ccccc1`, the growth is 18.6% [8.5 µM] (inactive).

Take `Cn1cc(-c2csc(-c3cn(CCN4CCOCC4)c4ccccc34)n2)c2cccnc21`: the growth is 55.3% (inactive).

On to `COc1cccc2c1c(C(=O)c1ccco1)cn2Cc1ccc(F)cc1`, for which the growth was 125% (inactive).

For the compound `O=[N+]([O-])c1cc(I)cc([N+](=O)[O-])c1`, the growth is 133% (inactive).

Take `COC1=CC(=O)O[C@@H](/C=C/c2ccc3c(c2)OCO3)C1`: the growth is 112% (inactive).

As for `CCCCCCCCC(CO)NCCc1ccccc1` (stereo not given), the growth is 98% (inactive).

Regarding `CC(=O)OC1CCC2C3CCC4=C/C(=N/OC(=O)c5ccc(N(CCCl)CCCl)cc5)CCC4(C)C3CC(C)C12` (stereo not given), the growth was 78.6% (inactive).

For the compound `Oc1ccc2c3c1OC1[C@@H](O)CC[C@@]4(O)[C@@H](C2)N(CC2CCC2)CC[C@]314` (stereo not given in full), the growth is 107% (inactive).

`COC(=O)[C@H](Cc1ccccc1)NNC(=O)c1csc([C@@H](C[C@H](C(C)C)N(C)C(=O)[C@@H](NC(=O)[C@H]2CCCCN2C)C2CC2)OC(C)=O)n1`: the growth was 8.12% (active).

Regarding `c1cnc2[nH]cc(-c3csc(-c4cn(CCCCN5CCOCC5)c5ccccc45)n3)c2c1`, the growth was 52.8% (inactive).

`COc1ccc2nc(NC(=O)COc3cc(/C=C\c4cc(OC)c(OC)c(OC)c4)ccc3OC)sc2c1`: the growth was 45% (inactive).

Consider `C/C(=C\c1ccn(-c2ccc(N)cc2C(F)(F)F)n1)[C@@H]1C[C@@H]2O[C@]2(C)CCC[C@H](C)[C@H](O)[C@@H](C)C(=O)C(C)(C)[C@@H](O)CC(=O)O1`, for which the growth is 24.5% (inactive).

For the compound `O=C(O)C(Cl)(Cl)C(F)(F)F`, the growth is 111% (inactive).

For `CCCOC(=O)N[C@H]1CCc2c(Br)c(OC)c(OC)c(OC)c2-c2ccc(SC)c(=O)cc21`, the growth was 41.1% (inactive).

Take `CO[C@H]1CC[C@@]2(C)C(=CC[C@@H]3[C@@H]2CC[C@]2(C)C(=O)C(=O)C[C@@H]32)C1`: the growth was 106% (inactive).

With `COC(=O)[C@@H](C)C[C@H](Cc1ccccc1)NC(=O)c1cccc([C@@H](C[C@H](C(C)C)N(C)C(=O)[C@@H](NC(=O)[C@H]2CCCCN2C)C(C)C)OC(C)=O)n1`, the growth was 23.2% (inactive).

Turning to `Fc1ccc(N2COOC3(OOC2)C2CC4CC(C2)CC3C4)cc1`, the growth was 83.6% (inactive).

Consider `O=C(CCCC1CCCCC1)OCC(Cl)(Cl)Cl`, for which the growth is 98.7% (inactive).

Turning to `Clc1cccc(Cl)c1Cl`, the growth was 99% (inactive).

On to `NC(=O)CNc1ccc([As]=[As]c2ccc(NCC(N)=O)cc2)cc1` (stereo not given), for which the growth was 94% (inactive).

As to `Cc1cccc(N2CCN(C(C)C#N)CC2)c1` (stereo not given), the growth is 107% (inactive).

In the case of `CC12CC=CCC1CCC1C2CCC2(C)C(c3ccc(=O)oc3)CCC12O` (stereo not given), the growth is -65.2% (active).
